Laboratory results reported in PubChem BioAssay (NCI).
Several values for one entry are separate records, joined by “and”; a condition that tells them apart may be missing. Equal values may be shown once. Compounds without any hit were thinned out: in the full panel of roughly 79,000, 15% have a hit. Activity calls are given as the source filed them. Rule as the data show it: active = growth inhibition above about 70%; inactive = the rest.

Test: NCI Yeast Anticancer Drug Screen. Data for the sgs1 mgt1 strain (AID 161);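 also: 0% = growth of cultures given vehicle only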
Conditions: S. cerevisiae sgs1 mgt1 strain, at 50.0 µM, stronger effect = higher value
Method in brief: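 Compounds are added to genetically altered yeast, and growth is compared with cultures given vehicle alone to give percent inhibition.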

| Compound | growth inhibition |
| --- | --- |
| O=C(O)C1C2C=Cc3ccccc3C21 (stereo unspecified) | -11.3% (inactive) |
| C#CCOC(=O)C=[N+]=[N-] | -10.6% (inactive) |
| COc1ccccc1CC(C)N (stereo unspecified) | 8.3% (inactive) |
| CCNC(=O)CCl | 21.4% (inactive) |
| O=C(Cc1c[nH]c2ccccc12)N/N=C\c1ccc(N(CCCl)CCCl)cc1 | 11.8% (inactive) |
| CCN(CC)C(=S)SCc1ccccc1OC(=O)NC | 7.2% (inactive) |

Test: NCI Yeast Anticancer Drug Screen. Data for the cln2 rad14 strain (AID 165);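 also: 0% = growth equal to vehicle treated cultures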
Conditions: S. cerevisiae cln2 rad14 strain, at 50.0 µM, stronger effect = higher value
Method in brief: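 Yeast strain cln2 rad14, bearing defects in cell cycle control and DNA repair, serves as the test system; values reflect growth inhibition compared with vehicle.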

| Compound | growth inhibition |
| --- | --- |
| CC1(C)[C@@H]2CC[C@@]1(C)CN(CCC[N+](C)(C)C)C2 | -5.55% (inactive) |
| CCC1(O)CC(O)c2c(O)c3c(c(O)c2C1C(=O)OC)C(=O)c1cccc(O)c1C3=O (stereo unspecified) | 21.8% (inactive) |
| COC(=O)C1C2CCCN2OC1(C)CO (stereo unspecified) | 2.45% (inactive) |
| CCC[CH2][Sn]([Br])([CH2]CCC)[CH2]CCC | 96% (active) |
| Cc1ccc2ccccc2c1 | -3.05% (inactive) |
| CN1CN(c2ccccc2)C2(CCN(CC(C)(c3ccc(F)cc3)C3OCCCO3)CC2)C1=O (stereo unspecified) | -5.3% (inactive) |
| C[P+](C)(C)C | 1.4% (inactive) and -5.8% (inactive) |
| C/C=C/C1(CCCC)C(=O)NC(=O)NC1=O | 8.75% (inactive) |
| CCOC(=O)C(Cc1ccc(N(CCCl)CCCl)cc1)NC(=O)C(N)CO (stereo unspecified) | -1.3% (inactive) |
| CC(COC(=O)NCc1ccccc1)OC(N)=O (stereo unspecified) | -10.3% (inactive) |
| CS/C([S-])=N/N=C(C)C.CS/C([S-])=N/N=C(C)C.[Pt+2] | -41.3% (inactive) |
| O=c1[nH]cc(N=Cc2ccccc2Cl)c(=O)[nH]1.[Cl][Pt][Cl] | 1.95% (inactive) |
| [Mn+3].[O-][Cl+3]([O-])([O-])O.[O-]c1ccccc1C=NCCN1CC1.[O-]c1ccccc1C=NCCN1CC1 | 87.1% (active) |
| CN1C[C@H]2[C@@H](C1=O)[C@H](c1ccccc1)ON2C | 13.6% (inactive) |
| O=C(O)COc1nc(Cl)c(Cl)cc1Cl | -1.75% (inactive) |
| CCCCOc1ccc([As](=O)(O)O)cc1 | -19.2% (inactive) |
| CC1=CC(=O)NP(=O)(Oc2ccc(C)cc2)N1 (stereo unspecified) | -0.75% (inactive) |
| C[C@]12C=CC(=O)C=C1CC[C@@H]1[C@@H]2C(=O)C[C@]2(C)C(=O)CC[C@@H]12 | -1.85% (inactive) |
| O=C1C2CCN(CC2)C1(CO)CO | -58.1% (inactive) |
| O=P(c1ccccc1)(c1ccccc1)c1ccccc1.O=P(c1ccccc1)(c1ccccc1)c1ccccc1.O=P(c1ccccc1)(c1ccccc1)c1ccccc1.O=P(c1ccccc1)(c1ccccc1)c1ccccc1.[Co+2].[O-][Cl+3]([O-])([O-])O | 20.9% (inactive) |

| Compound | growth inhibition |
| --- | --- |
| COc1cc2c(c(Oc3ccc(C)cc3)c1)CN(C)CC2 | 39.7% (inactive) |
| CC(C)(C)C1COP(=S)(C(C)(C)C)OC1 (stereo unspecified) | -20.5% (inactive) |
| N#CCCCl | -23.4% (inactive) |
| NNC(=O)NC(=O)NN | -8.95% (inactive) |
| Cc1ccccc1N | -1.7% (inactive) |
| CC(C)(C)C1(C)CN(N=O)C(=O)O1 (stereo unspecified) | -26.1% (inactive) |
| NC(CCCCCP(=O)(O)O)C(=O)O (stereo unspecified) | -12.3% (inactive) |
| O=C(NCCc1ccc([N+](=O)[O-])cc1)c1ccc(S(=O)(=O)F)cc1 | 3% (inactive) |
| CC(NC1=NCCO1)c1ccccc1Cl (stereo unspecified) | -27.9% (inactive) |
| O=C(/C=C/c1ccccc1)Nc1ccc(Cl)cc1C(=O)c1ccccc1 | -6.6% (inactive) |
| Cc1ccc(NC(=O)C(Cl)(Cl)Cl)cc1Cl | -5.2% (inactive) |
| CC1=NCCN=C(C)C1[N+](=O)[O-] | 0.55% (inactive) |
| O=C(O)CCCC1CCCCC1.[Ni] | 16% (inactive) |
| CCN1C(=O)C(=Cc2ccc(-c3ccccc3)cc2)C(=O)N(CC)C1=S | 16.9% (inactive) |
| O=C(O)C1C2C=Cc3ccccc3C21 (stereo unspecified) | -26.6% (inactive) |
| C#CCOC(=O)C=[N+]=[N-] | 14.7% (inactive) |
| COc1ccccc1CC(C)N (stereo unspecified) | 16% (inactive) |
| CCNC(=O)CCl | -2% (inactive) |
| O=C(Cc1c[nH]c2ccccc12)N/N=C\c1ccc(N(CCCl)CCCl)cc1 | 31.9% (inactive) |
| CCN(CC)C(=S)SCc1ccccc1OC(=O)NC | -43.5% (inactive) |
